From PubChem BioAssay come the findings set out here.

Values joined by “and” are separate entries in the source; they are usually repeats but may differ in a detail not shown here. Identical values can stand only once. Active and inactive are the calls of the source.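 Rule for the calls: active = thallium flux through the channel raised or lowered by more than 3 SD from vehicle-only wells, actives on both sides; inactive = the rest.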

This test deals with Calcium-activated potassium channel subunit alpha-1 (Homo sapiens) + Leucine-rich repeat-containing protein 26 (Homo sapiens) (UniProt Q12791+Q2I0M4). Put plainly: BK channel mutant inhibitors and activators – cell-based, U2OS BacMam, thallium flux, beta subunits, selectivity assay, profiling panel (AID 1259406).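 Note: initial slope of Thallos dye fluorescence rise after thallium is added; log ratio against the mean of 0.3% DMSO vehicle wells on the same plate.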 The following applies: U2OS BacMam BK variants, F380Y/Slo1WT/gamma1, at 30 µM.
Calcium-activated potassium channel subunit alpha-1 (Homo sapiens) + Leucine-rich repeat-containing protein 26 (Homo sapiens), sequence (Q2I0M4 whole entry, looked up, one chain of several): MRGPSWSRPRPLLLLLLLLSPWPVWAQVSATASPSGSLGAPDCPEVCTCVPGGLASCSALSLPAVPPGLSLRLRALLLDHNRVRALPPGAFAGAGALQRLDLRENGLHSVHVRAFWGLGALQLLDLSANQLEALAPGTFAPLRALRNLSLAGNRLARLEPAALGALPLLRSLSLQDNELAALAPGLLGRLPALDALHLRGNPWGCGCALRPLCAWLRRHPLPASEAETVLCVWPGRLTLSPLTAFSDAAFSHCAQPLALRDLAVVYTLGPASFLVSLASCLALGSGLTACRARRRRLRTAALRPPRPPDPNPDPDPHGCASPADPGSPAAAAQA
Take `OCCN1CCN(CCCN2c3ccccc3Sc3ccc(C(F)(F)F)cc32)CC1`: the log fold change Tl+ flux is 0.0357 (inactive).
The same measure for `NS(=O)(=O)c1cc2c(cc1Cl)NC=NS2(=O)=O`: 0.00339 (inactive); for `O=C1C(CCS(=O)c2ccccc2)C(=O)N(c2ccccc2)N1c1ccccc1` (centres undefined): 0.000816 (inactive); for `Cc1ccc(-c2cc(C(F)(F)F)nn2-c2ccc(S(N)(=O)=O)cc2)cc1`: -0.0327 (inactive).
The value for `CN[C@H]1CC[C@@H](c2ccc(Cl)c(Cl)c2)c2ccccc21` was 0.123 (active) and 0.169 (active); that for `Cc1ccccc1C(OCCN(C)C)c1ccccc1` (centres undefined) was -0.00307 (inactive) and 0.0363 (inactive).
The value for `CCc1nc(N)nc(N)c1-c1ccc(Cl)cc1` was -0.0172 (inactive); that for `COc1cc2nc(N(C)CCCNC(=O)C3CCCO3)nc(N)c2cc1OC` (centres undefined) was -0.0369 (inactive).
Regarding `CN(C)CCOC(c1ccc(Cl)cc1)c1ccccn1` (centres undefined), the log fold change Tl+ flux was 0.0613 (inactive).
The same measure for `N[C@@H](C(=O)N[C@@H]1C(=O)N2C(C(=O)O)=C(Cl)CS[C@H]12)c1ccccc1`: -0.07 (inactive); for `Nc1ncn([C@@H]2O[C@H](CO)[C@@H](O)[C@H]2O)c(=O)n1`: 0.00381 (inactive); for `NCc1ccc(S(N)(=O)=O)cc1`: 0.00552 (inactive).
For `Cc1ncc([N+](=O)[O-])n1CC(C)O` (centres undefined), the log fold change Tl+ flux is -0.0293 (inactive).
The same measure for `Cc1ccc(C)c(OCCCC(C)(C)C(=O)O)c1`: 0.0687 (inactive); for `CN1CCCC(n2nc(Cc3ccc(Cl)cc3)c3ccccc3c2=O)CC1` (centres undefined): 0.0633 (inactive); for `NS(=O)(=O)c1cc2c(cc1C(F)(F)F)NC(Cc1ccccc1)NS2(=O)=O` (centres undefined): -0.0118 (inactive).
The same measure for `COC1=CC(=O)C[C@@H](C)[C@]12Oc1c(Cl)c(OC)cc(OC)c1C2=O`: -0.0624 (inactive).
The value for `Cc1cn([C@H]2C[C@H](N=[N+]=[N-])[C@@H](CO)O2)c(=O)[nH]c1=O` was 0.0181 (inactive); that for `CN(CCOc1ccc(CC2SC(=O)NC2=O)cc1)c1ccccn1` (centres undefined) was -0.00356 (inactive) and 0.0332 (inactive); that for `COc1ccc(OC)c(C(O)CNC(=O)CN)c1` (centres undefined) was 0.0303 (inactive).
As for `OC(CCN1CCCC1)(c1ccccc1)C1CCCCC1` (centres undefined), the log fold change Tl+ flux was 0.011 (inactive).
The value for `NC(=O)N1c2ccccc2CC(=O)c2ccccc21` was 0.0743 (inactive).
The same measure for `CCCNCC(O)COc1ccccc1C(=O)CCc1ccccc1` (centres undefined): 0.00467 (inactive).
The same measure for `C/C=C/C(=O)N(CC)c1ccccc1C`: 0.0385 (inactive).
With `CCCCCCNC(=O)n1cc(F)c(=O)[nH]c1=O`, the log fold change Tl+ flux was -0.0355 (inactive).
The value for `NC(=O)c1cnccn1` was -0.0208 (inactive); that for `CN(C)CCc1c[nH]c2ccc(C[C@H]3COC(=O)N3)cc12` was 0.0131 (inactive); that for `COc1ccccc1OCC(O)COC(N)=O` (centres undefined) was 0.0335 (inactive).
The same measure for `COC(=O)Nc1nc2ccc(C(=O)c3ccccc3)cc2[nH]1`: 0.00509 (inactive).
The same measure for `CCn1cc(C(=O)O)c(=O)c2cc(F)c(N3CCN(C)CC3)cc21`: -0.0628 (inactive); for `Cn1cnc([N+](=O)[O-])c1Sc1ncnc2nc[nH]c12`: -4.3e-05 (inactive).
Turning to `c1ccc2[nH]c(-c3cscn3)nc2c1`, the log fold change Tl+ flux was 0.048 (inactive).
The value for `Cc1onc(-c2c(Cl)cccc2Cl)c1C(=O)N[C@@H]1C(=O)N2[C@@H]1SC(C)(C)[C@@H]2C(=O)O` was 0.0705 (inactive); that for `Clc1ccc2c(c1)C(N1CCNCC1)=Nc1ccccc1O2` was -0.0105 (inactive); that for `CO[C@@]1(NC(=O)Cc2cccs2)C(=O)N2C(C(=O)O)=C(COC(N)=O)CS[C@@H]21` was -0.0176 (inactive).
The same measure for `CCc1cccc2c3c([nH]c12)C(CC)(CC(=O)O)OCC3` (centres undefined): 0.00932 (inactive); for `CC(C)(C)NCC(O)COc1cccc2c1C[C@H](O)[C@H](O)C2` (some centres undefined): 0.00167 (inactive); for `O=S(=O)(O)CCS`: 0.0089 (inactive).
The value for `O=c1[nH]cc(F)c(=O)[nH]1` was -0.0276 (inactive).
